What all share (test): DAPPL (digital affinity profiling via proximity ligation, sequencing); 10 mM Tris-HCl pH 7.5, 50 mM NaCl, 1 mM DTT, 4% glycerol, room temperature, 30 min; GST-TFs on glutathione beads, 16-mer random dsDNA library, 0.1% formaldehyde crosslink after washing; high values mean tight binding
Experiment [1] deals with T1, ELK3 (Homo sapiens, UniProt P41970 1-407).
T1 sequence: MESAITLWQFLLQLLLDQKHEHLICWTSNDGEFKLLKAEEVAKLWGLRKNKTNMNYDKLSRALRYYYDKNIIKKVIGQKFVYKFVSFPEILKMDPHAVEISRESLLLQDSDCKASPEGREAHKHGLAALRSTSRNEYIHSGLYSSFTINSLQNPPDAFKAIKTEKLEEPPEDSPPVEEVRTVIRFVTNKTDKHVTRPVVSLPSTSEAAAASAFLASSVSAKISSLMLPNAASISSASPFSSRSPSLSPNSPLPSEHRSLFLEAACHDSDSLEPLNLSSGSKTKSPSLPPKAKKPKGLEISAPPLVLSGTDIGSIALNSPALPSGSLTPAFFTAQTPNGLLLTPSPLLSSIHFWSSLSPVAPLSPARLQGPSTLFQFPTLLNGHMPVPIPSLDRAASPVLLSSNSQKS
To be noted: protein: recombinant; tags: N-terminal GST; dsDNA, one strand shown. An outline of the steps: (§1)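 Human transcription factors carrying a GST fusion were produced in yeast, bound to glutathione beads, tagged with DNA barcodes and pooled together with a tag-only sample. Each pool was held with 200 nmole of a random double-stranded 16-mer DNA library in Tris/NaCl/DTT/glycerol buffer for 30 min at room temperature, then washed, crosslinked in 0.1% formaldehyde, proximity-ligated with BsaI/T4 ligase (1 h, 37 °C), PCR-amplified and sequenced on an Illumina NextSeq500. Binding signal is the read frequency of each hexamer for a given factor divided by its frequency in the tag-only sample.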

Experiment [2] deals with HSF1 (Homo sapiens, UniProt Q00613 1-529). To be noted: protein: recombinant; tags: N-terminal GST; chain copies: 3; dsDNA, one strand shown. Summed up: as §1
Experiment [3] has as its target T2, ETV2 (Homo sapiens, UniProt O00321 1-342).
T2 sequence: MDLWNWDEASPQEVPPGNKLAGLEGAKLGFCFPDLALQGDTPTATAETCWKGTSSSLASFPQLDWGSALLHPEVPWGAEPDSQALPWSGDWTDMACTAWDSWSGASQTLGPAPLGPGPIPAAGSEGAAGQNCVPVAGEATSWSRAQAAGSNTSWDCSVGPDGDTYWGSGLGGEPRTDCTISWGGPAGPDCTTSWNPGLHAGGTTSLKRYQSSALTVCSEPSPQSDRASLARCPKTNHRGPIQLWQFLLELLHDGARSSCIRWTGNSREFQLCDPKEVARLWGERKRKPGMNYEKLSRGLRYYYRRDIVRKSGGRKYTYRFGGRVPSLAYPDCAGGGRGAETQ
As to conditions: protein: recombinant; tags: N-terminal GST; dsDNA, one strand shown. Summed up: as §1

Experiment [4] concerns the target CRX (Homo sapiens, UniProt O43186 1-299). To be noted: protein: recombinant; tags: N-terminal GST; dsDNA, one strand shown. Summed up:
as §1

Experiment [5] has as its target T3, ETV3L (Homo sapiens, UniProt Q6ZN32 1-361).
T3 sequence: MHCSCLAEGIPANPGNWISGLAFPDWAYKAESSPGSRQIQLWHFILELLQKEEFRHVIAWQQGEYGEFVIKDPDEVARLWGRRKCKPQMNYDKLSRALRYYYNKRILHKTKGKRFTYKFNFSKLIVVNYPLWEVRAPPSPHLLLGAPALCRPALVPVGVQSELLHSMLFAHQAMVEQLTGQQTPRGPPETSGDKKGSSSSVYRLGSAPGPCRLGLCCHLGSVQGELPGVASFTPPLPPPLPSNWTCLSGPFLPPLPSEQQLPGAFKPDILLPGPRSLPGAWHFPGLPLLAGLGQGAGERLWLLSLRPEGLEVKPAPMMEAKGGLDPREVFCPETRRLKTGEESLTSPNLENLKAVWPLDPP
As to conditions: protein: recombinant; tags: N-terminal GST; dsDNA, one strand shown. An outline of the steps: as §1

Experiment [6] has as its target T4, SPDEF (Homo sapiens, UniProt O95238 1-335).
T4 sequence: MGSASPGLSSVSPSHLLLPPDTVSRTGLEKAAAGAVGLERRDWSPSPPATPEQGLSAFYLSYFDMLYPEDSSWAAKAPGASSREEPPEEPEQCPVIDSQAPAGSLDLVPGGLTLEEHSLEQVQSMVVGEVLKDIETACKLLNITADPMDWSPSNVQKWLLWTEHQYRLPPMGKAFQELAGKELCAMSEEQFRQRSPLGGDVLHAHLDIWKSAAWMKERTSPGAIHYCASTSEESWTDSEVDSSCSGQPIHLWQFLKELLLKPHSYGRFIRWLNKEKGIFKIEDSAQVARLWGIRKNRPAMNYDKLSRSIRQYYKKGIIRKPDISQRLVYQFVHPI
To be noted: protein: recombinant; tags: N-terminal GST; dsDNA, one strand shown. An outline of the steps:
as §1

Experiment [7] has as its target T5, ELF3 (Homo sapiens, UniProt P78545 1-371).
T5 sequence: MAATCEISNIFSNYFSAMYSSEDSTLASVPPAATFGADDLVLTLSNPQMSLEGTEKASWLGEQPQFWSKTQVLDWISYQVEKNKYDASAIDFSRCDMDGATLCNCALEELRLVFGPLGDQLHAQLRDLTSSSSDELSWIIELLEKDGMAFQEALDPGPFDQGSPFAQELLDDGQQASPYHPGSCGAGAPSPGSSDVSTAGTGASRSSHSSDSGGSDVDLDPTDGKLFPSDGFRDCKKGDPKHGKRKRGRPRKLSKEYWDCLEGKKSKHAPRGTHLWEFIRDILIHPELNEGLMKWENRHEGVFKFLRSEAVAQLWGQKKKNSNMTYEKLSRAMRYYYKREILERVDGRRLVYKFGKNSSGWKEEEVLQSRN
To be noted: protein: recombinant; tags: N-terminal GST; dsDNA, one strand shown. An outline of the steps:
as §1

In experiment [8] the target is T6, ETV7 (Homo sapiens, UniProt Q9Y603 1-341).
T6 sequence: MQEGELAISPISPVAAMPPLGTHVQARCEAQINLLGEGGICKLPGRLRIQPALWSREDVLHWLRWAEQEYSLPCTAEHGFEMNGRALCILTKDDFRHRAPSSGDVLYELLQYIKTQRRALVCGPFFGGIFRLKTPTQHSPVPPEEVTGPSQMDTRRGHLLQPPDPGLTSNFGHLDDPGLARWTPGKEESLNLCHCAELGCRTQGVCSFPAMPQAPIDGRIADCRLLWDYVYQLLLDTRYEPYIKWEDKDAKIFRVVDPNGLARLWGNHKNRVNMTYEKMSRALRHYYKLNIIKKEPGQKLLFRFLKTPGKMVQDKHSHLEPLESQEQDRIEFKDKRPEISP
As to conditions: protein: recombinant; tags: N-terminal GST; dsDNA, one strand shown. Summed up: as §1

Experiment [9] deals with T7, ELK1 (Homo sapiens, UniProt P19419 1-428).
T7 sequence: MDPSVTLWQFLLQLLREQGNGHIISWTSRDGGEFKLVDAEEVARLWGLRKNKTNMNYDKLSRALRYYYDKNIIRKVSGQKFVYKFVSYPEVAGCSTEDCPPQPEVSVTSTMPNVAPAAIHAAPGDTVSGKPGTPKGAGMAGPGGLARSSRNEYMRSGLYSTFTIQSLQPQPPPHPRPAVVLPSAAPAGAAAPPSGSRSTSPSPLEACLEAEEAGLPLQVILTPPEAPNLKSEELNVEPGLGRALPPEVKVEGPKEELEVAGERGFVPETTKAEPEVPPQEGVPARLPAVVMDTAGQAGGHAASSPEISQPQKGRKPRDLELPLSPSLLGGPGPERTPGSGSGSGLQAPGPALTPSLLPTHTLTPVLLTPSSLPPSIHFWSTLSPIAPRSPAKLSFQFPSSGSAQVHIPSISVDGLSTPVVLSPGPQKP
As to conditions: protein: recombinant; tags: N-terminal GST; dsDNA, one strand shown. An outline of the steps:
as §1

For experiment [10], the target named is T8, EHF (Homo sapiens, UniProt Q9NZC4 1-300).
T8 sequence: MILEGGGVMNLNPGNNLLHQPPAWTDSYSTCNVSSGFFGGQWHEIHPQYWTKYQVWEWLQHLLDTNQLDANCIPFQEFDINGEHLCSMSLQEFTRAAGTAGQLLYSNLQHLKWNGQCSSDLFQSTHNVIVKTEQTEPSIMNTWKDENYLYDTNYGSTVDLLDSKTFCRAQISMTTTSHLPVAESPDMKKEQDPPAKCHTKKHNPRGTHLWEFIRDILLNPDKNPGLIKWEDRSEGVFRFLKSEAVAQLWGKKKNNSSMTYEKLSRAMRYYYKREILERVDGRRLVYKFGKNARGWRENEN
As to conditions: protein: recombinant; tags: N-terminal GST; dsDNA, one strand shown. An outline of the steps:
as §1

Experiment [11] deals with SPIB (Homo sapiens, UniProt Q01892 1-262). As to conditions: protein: recombinant; tags: N-terminal GST; dsDNA, one strand shown. Summed up: as §1
Experiment [12] concerns the target ETV6 (Homo sapiens, UniProt P41212 1-452). To be noted: protein: recombinant; tags: N-terminal GST; dsDNA, one strand shown. Summed up:
as §1

The text below walks through data of article PMC7862700, “An all-to-all approach to the identification of sequence-specific readers for epigenetic DNA modifications on cytosine”.

Chain of HSF1 (Q00613 whole entry): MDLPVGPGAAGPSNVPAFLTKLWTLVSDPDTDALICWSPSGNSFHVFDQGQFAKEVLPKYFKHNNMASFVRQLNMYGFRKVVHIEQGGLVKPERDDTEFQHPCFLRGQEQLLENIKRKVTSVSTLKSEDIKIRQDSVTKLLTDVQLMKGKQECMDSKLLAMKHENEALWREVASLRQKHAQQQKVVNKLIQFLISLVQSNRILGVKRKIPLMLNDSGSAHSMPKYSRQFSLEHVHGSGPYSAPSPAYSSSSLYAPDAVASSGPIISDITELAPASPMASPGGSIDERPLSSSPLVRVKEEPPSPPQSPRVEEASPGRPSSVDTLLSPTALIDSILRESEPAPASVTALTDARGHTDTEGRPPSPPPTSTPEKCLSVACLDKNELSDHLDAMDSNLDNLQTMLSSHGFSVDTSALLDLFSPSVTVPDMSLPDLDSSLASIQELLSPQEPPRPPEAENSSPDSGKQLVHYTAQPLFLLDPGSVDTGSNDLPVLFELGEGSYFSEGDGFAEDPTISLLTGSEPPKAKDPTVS
Chain of CRX (O43186 whole entry): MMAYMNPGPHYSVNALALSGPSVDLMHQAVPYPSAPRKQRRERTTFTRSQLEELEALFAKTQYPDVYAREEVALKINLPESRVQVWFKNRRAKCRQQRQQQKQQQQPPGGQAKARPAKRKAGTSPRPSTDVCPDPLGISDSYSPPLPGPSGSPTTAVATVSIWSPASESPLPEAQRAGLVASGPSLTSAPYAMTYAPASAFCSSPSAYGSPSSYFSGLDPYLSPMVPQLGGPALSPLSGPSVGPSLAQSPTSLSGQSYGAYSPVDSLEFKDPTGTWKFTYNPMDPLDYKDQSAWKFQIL
Chain of SPIB (Q01892 whole entry): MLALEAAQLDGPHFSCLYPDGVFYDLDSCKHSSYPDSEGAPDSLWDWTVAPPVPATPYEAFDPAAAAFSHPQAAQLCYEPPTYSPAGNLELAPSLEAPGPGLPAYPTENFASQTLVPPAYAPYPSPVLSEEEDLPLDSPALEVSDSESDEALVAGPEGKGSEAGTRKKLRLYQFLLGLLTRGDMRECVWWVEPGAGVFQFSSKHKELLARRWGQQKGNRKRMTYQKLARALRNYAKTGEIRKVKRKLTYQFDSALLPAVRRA
Chain of ETV6 (P41212 whole entry): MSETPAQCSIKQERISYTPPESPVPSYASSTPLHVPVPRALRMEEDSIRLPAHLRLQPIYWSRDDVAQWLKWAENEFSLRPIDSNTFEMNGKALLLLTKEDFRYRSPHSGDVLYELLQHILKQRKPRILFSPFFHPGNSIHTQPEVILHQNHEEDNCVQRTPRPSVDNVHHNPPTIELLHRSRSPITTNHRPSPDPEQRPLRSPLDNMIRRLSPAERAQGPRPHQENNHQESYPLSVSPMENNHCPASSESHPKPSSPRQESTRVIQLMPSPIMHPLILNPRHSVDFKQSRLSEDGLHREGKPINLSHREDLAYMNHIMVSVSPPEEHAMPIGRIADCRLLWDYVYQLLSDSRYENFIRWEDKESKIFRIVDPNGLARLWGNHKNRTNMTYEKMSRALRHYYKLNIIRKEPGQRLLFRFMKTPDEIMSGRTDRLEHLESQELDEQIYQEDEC

Consider ATCAAG, for which the binding signal is 1.04 fold enrichment (6-mer frequency, TF over GST control) in [1]; 1.03 fold enrichment (6-mer frequency, TF over GST control) in [2]; 1.17 fold enrichment (6-mer frequency, TF over GST control) in experiment [3]; 1.19 fold enrichment (6-mer frequency, TF over GST control) in experiment [4]; 1.06 fold enrichment (6-mer frequency, TF over GST control) in [5]; 1.01 fold enrichment (6-mer frequency, TF over GST control) in [6].

Consider AGATCA, for which the binding signal was 1.21 fold enrichment (6-mer frequency, TF over GST control) in experiment [2]; 1.03 fold enrichment (6-mer frequency, TF over GST control) in [3]; 1.31 fold enrichment (6-mer frequency, TF over GST control) in [4].

As to GGATAA, the binding signal was 1.2 fold enrichment (6-mer frequency, TF over GST control) in experiment [2] and 1.75 fold enrichment (6-mer frequency, TF over GST control) in experiment [4].

With GCGATT, the binding signal in experiment [2] was 1.23 fold enrichment (6-mer frequency, TF over GST control); in experiment [7], 1.04 fold enrichment (6-mer frequency, TF over GST control); in experiment [4], 1.51 fold enrichment (6-mer frequency, TF over GST control).

For the sequence GGTTAA, the binding signal in experiment [2] was 1.02 fold enrichment (6-mer frequency, TF over GST control); in [7], 1.03 fold enrichment (6-mer frequency, TF over GST control); in [4] it was 1.31 fold enrichment (6-mer frequency, TF over GST control).

In the case of TCGAGA, the binding signal in [2] is 2.36 fold enrichment (6-mer frequency, TF over GST control); in experiment [4] it was 1.01 fold enrichment (6-mer frequency, TF over GST control).

Regarding AGATTG, the binding signal in experiment [2] is 1.01 fold enrichment (6-mer frequency, TF over GST control); in [4], 1.06 fold enrichment (6-mer frequency, TF over GST control).

On to TCAAGA, for which the binding signal in experiment [2] was 1.12 fold enrichment (6-mer frequency, TF over GST control); in experiment [4], 1.03 fold enrichment (6-mer frequency, TF over GST control).

AGAGAT: the binding signal was 1.16 fold enrichment (6-mer frequency, TF over GST control) in experiment [2] and 1.38 fold enrichment (6-mer frequency, TF over GST control) in [4].

CCAGAT: the binding signal was 1.61 fold enrichment (6-mer frequency, TF over GST control) in [2] and 1.34 fold enrichment (6-mer frequency, TF over GST control) in experiment [4].

ATCCAG: the binding signal in [2] was 1.53 fold enrichment (6-mer frequency, TF over GST control); in [4], 1.29 fold enrichment (6-mer frequency, TF over GST control).

For AGCATA, the binding signal in [2] was 1.04 fold enrichment (6-mer frequency, TF over GST control); in [7], 1.01 fold enrichment (6-mer frequency, TF over GST control); in [8] it was 1.01 fold enrichment (6-mer frequency, TF over GST control).

For the sequence GAATGG, the binding signal is 1 fold enrichment (6-mer frequency, TF over GST control) in [9]; 1.02 fold enrichment (6-mer frequency, TF over GST control) in experiment [10]; 1.06 fold enrichment (6-mer frequency, TF over GST control) in [11]; 1.07 fold enrichment (6-mer frequency, TF over GST control) in experiment [2]; 1.1 fold enrichment (6-mer frequency, TF over GST control) in [3]; 1.01 fold enrichment (6-mer frequency, TF over GST control) in experiment [5]. Besides, the binding signal in experiment [12] was 1.04 fold enrichment (6-mer frequency, TF over GST control).
